Compound activity from PubChem.
A selection: hits, their analogues and other compounds. The true share with any hit is near 21%.
DT40 TDP1 CPT: DT40-hTDP1 cell growth loss with CPT; 420,000 tested, 12% active; chicken DT40 Tdp1-/-;hTDP1 cells + 20 nM CPT, ATP luminescence, 48 h; Potency, µM (doses to about 46.2 µM), inactives show at the highest dose activity change, negative = growth inhibition, most hits filed as inhibitors; further: potency means the concentration at half of the fitted maximal effect; on the % scale 0 is the no-effect control and ±100 the full control effect; nearly all actives have a fitted effect of over 55% in size
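Chicken DT40 Tdp1-/- cells stably complemented with human TDP1 were seeded at 400 cells/well in medium containing 20 nM camptothecin, exposed to pin-transferred compounds, and grown at 37 °C for at least 48 hr. Viability was read as ATP luminescence.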
D3 antag: D3 dopamine receptor (human) antagonism | D3R cells, DiscoveRx beta-arrestin luminescence, antagonist mode; stronger effect = lower value | P35462 | max response, negative = inhibition, % | AID 652054 | 360,000 tested, 2.5% active; in the data active means max response below about -50%; inconclusive means no clear call, values can overlap the other calls; further: on the % scale 0 is the no-effect control and ±100 the full control effect
Target sequence (P35462 whole entry, looked up): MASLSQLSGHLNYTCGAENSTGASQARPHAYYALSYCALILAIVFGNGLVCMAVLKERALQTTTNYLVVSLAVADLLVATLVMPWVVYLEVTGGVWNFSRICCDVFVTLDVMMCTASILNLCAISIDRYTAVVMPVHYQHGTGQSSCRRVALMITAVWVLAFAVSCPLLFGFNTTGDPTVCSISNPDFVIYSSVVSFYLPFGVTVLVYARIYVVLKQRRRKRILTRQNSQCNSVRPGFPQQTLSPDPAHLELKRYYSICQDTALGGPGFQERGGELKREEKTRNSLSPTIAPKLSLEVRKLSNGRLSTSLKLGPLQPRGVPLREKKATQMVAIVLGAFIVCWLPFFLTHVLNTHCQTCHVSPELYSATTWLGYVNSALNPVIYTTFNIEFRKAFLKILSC
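Cells expressing the human receptor were seeded at 1500 cells/well, incubated overnight at 37 degrees C in 5% CO2, then exposed to library compounds with dopamine controls for 90 minutes at 37 degrees C before luminescent detection.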
ClpP mod: qHTS Assay for Activators of ClpP. ATP-dependent Clp protease proteolytic subunit (Bacillus subtilis (strain 168)), P80244. purified B. subtilis ClpP, FRET peptide cleavage, 20 min. Potency, µM (series often up to 57.5 µM), without a hit: at the highest dose activity change, negative = active. 340,000 tested, 1.9% active; active means well fitted falling curve with a large enough effect; inconclusive means small, poorly fitted or top-dose-only effect; inactive means no such curve, though single readings can be large or run the other way; further: potency means the concentration at half of the fitted maximal effect; the source files actives as falling curves though it sought activators and does not explain the sign; nearly all actives have a fitted effect of over 65% in size
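Buffer: 100 mM Tris/HCl pH8, 100 mM KCl, 0.05% low protease BSA, 2.5% glycerol, 0.01% Tween-20. ClpP 10 microg/mL final; 20 min RT; delta FRET normalized to ADEP and DMSO controls.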
IL1B secr inh: blocks inflammasome-driven IL-1 beta release | THP-1 LPS/ATP IL-1B secretion, AlphaLISA, 16 h; stronger effect = lower value | 360,000 tested, 4.7% active | activity change, % at 57.5 µM; in the data active means activity change below about -50%; inconclusive means mostly about -30% to -49%; further: on the % scale 0 is the no-effect control and ±100 the full control effect
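THP-1 cells pretreated 1 hr with compounds (up to 57.5 uM final), then stimulated with LPS (250 ng/mL final) plus ATP (1.25 mM final); secreted IL-1B measured by AlphaLISA after 16 hr, decreased signal indicating inhibition.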
DT40 TDP1 no CPT: qHTS for Inhibitors of human tyrosyl-DNA phosphodiesterase 1 (TDP1): qHTS in cells in absence of CPT; DT40 Tdp1-/- hTDP1 cells, no CPT, ATP luminescence, 48 h; Potency, µM (series often up to 46.2 µM), for the others: at the highest dose activity change, negative = growth inhibition, most hits filed as inhibitors; 420,000 tested, 15% active; AID 686978, 2013; further: potency means the concentration at half of the fitted maximal effect; on the % scale 0 is the no-effect control and ±100 the full control effect; nearly all actives have a fitted effect of over 55% in size
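Stably hTDP1-transfected Tdp1-null chicken DT40 cells were treated with library compounds minus camptothecin and grown for at least 48 hr at 37 °C, after which cellular ATP was quantified by luminescence.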
D3 ag: D3 dopamine receptor (human) agonism. 410,000 tested, 0.58% active. D3R DiscoveRx beta-arrestin cells, luminescence, 90 min. AID 652048. P35462. max activation, %; in the data active means max activation above about 30%; further: 0% is about no effect
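Agonist-mode cell screen: cells plated at 1500/well and incubated overnight at 37 °C, then exposed to library compounds for 90 min at 37 °C. Detection reagent was added for 30–60 min at room temperature, and luminescence was read.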
Numbers without * were called inactive; i = inactive; ? = inconclusive; / = no result shown; ! = repeats disagree; [ ] = another dose, or the depositor's remark. Unless noted, the call rests on the fitted dose curve; in most records, active means well fitted inhibition curve with a large enough effect; inconclusive means small, poorly fitted or top-dose-only effect; inactive means flat fitted curve, though single readings scatter.

SMILES	DT40 TDP1 CPT	D3 antag	ClpP mod	IL1B secr inh	DT40 TDP1 no CPT	D3 ag
CN(C(=O)COC(=O)/C=C/c1cccs1)c1c(N)n(Cc2ccccc2)c(=O)[nH]c1=O	12.5%	7.2	/	-4.7	-9.0%	11.2
COc1ccccc1NC(=O)N(Cc1ccco1)Cc1cc2ccc(C)c(C)c2[nH]c1=O	3.66µM*	-9.0	-16.6%	1.5	4.11µM*	-0.5
Cc1cc(-c2ccnc(-n3ncc(C(=O)N(C)Cc4nccs4)c3C)n2)c(C)s1	-2.8%[9.04 µM]	/	/	/	?	/
Cc1nnc(SC(=O)N2c3ccccc3Sc3ccccc32)s1	13µM*	?	-0.3%	-100.9*	10.3µM*	-16.4
O=C(O)/C(=C\c1ccc(Cl)cc1)c1ccc(F)cc1	2.6%	5.5	/	13.3	-3.0%	0.1
Cc1ccc(/C=N/Nc2nc(N3CCOCC3)nc(N3CCOCC3)n2)o1	-12.6%	26.3	/	-20.0	?	2.3
COc1ccc(NC(=O)CSc2nnc(C3CCCCC3)n2N)c(OC)c1	-3.5%	5.7	0.1%	22.9	11.7%	-5.8
CN(c1ccccc1)S(=O)(=O)c1ccc(C(=O)Nc2ccncc2)cc1	?	-24.4	-2.7%	-13.9	14.6µM*	-9.0
CCN(CC)c1ccc(NS(=O)(=O)c2ccc(-c3coc(C)n3)cc2)c(C)c1	16.4µM*	/	-4.4%	/	18.4µM*	11.1
O=C(Cn1c(=O)oc2cccnc21)Nc1ccccc1Oc1ccc(Cl)cc1Cl	-3.5%	11.7	/	-71.2*	-17.4%	-1.1
Cc1cc(C)c(/C=C/c2onc(C)c2S(=O)(=O)N2CCC(C(=O)N3CCN(c4ccccc4)CC3)CC2)c(C)c1	16.4µM*	/	-6.8%	/	13µM*	3.4
CNc1nnc(C(F)(F)F)s1	5.2%	0.5	/	/	-3.6%	-9.4
COc1cccc(Nc2nc3ccc(C(=O)c4ccccc4)cc3n3c(C)nnc23)c1	11.6µM*	/	1.7%	/	?	6.9
CCc1cc(C(=O)N2CCN(S(=O)(=O)c3ccc(Cl)cc3)CC2)sc1C	?	-14.4	-0.9%	-8.4	?	4.6
Cc1cccc2cc(CN(CC3CCCO3)C(=O)c3cccs3)c(=O)[nH]c12 (centres undefined)	1.5%	-10.5	-24.3%	-11.7	8.5%	4.6
COc1ccccc1-c1nccc(-n2ccnc2)n1	2.3%	/	/	/	-9.4%	/
Cc1c(OCC(=O)NCC(O)c2ccccc2)ccc2c(-c3ccccc3)cc(=O)oc12 (centres undefined)	?	34.8	-11.0%	-62.6*	?	32.8*
CCc1ccc(OCC(=O)N2CCN(c3ccccc3F)CC2)cc1	-22.2%	-2.4	-0.2%	-6.4	-3.2%	-5.0
O=C(C1CCC(Cn2c(=O)c3sccc3n(Cc3ccccc3)c2=O)CC1)N1CCCCC1 (centres undefined)	?	/	-2.4%	/	?	-14.0
CCc1ccc(OCC(=O)Nc2ncn[nH]2)cc1	16.8%	-11.2	0.8%	?	9.6%	12.5
Cc1ccc(C(=O)N2CCCC(C(=O)c3ccc(Oc4ccccc4)cc3)C2)cn1 (centres undefined)	20.6µM*	0.8	/	-79.9*	16.4µM*	3.1
COc1cccc(C(=O)Nc2cccc(NC(=O)c3ccc(Cl)cc3Cl)c2)c1	?	/	-24.2%	/	?	3.9
CCOC(=O)N1CCN(c2c(N3CCN(c4cccc(C(F)(F)F)c4)CC3)c(=O)c2=O)CC1	-24.0%	17.0	0.3%	-28.0	-25.0%	-11.5
COc1ccc(CNC(=O)c2ccc(N3CCCC3)c(NC(=O)NCc3ccc(C)cc3)c2)cc1	16.4µM*	/	?	/	?	0.2
